# Counter-ions that a name gives are not always drawn. ± gives the standard deviation or the standard deviation of the averaged measurements.
# Legend:
# Conditions in all cases: 25 µM; exposure: 24-48 hpf
# [1] = test system: Danio rerio Tg(wt1b:EGFP) embryo, pronephros; test: glomerular separation, fold change vs DMSO control; higher = glomeruli further apart (abnormal)
# How it was run: (§1)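 In HEPES-buffered E3 with 0.003% PTU and 0.5% DMSO, dechorionated Tg(wt1b:EGFP) zebrafish embryos were exposed to 25 μM compound from 24 to 48 hpf at 28.5°C. Pronephroi were then imaged dorsally at 470 nm in 10 z-slices, in 96-well plates filled with agarose. On maximum projections, a Fiji macro turned 16 manually placed reference points into distances and angles, and values more than 2 SD from the feature mean were excluded. Features are fold changes relative to the mean of DMSO-treated embryos from the same day.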
# [2] = test system: Danio rerio Tg(wt1b:EGFP) embryo, pronephros; test: glomerular width (mean of left and right), fold change vs DMSO control; higher = wider glomerulus
# How it was run: as §1
# [3] = test system: Danio rerio Tg(wt1b:EGFP) embryo, pronephros; test: fraction of imaged embryos annotated as normal kidney; higher = less nephrotoxic; extreme values may be limits of the assay
# How it was run: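 Zebrafish embryos carrying Tg(wt1b:EGFP) were dechorionated and exposed to 25 μM compound (0.5% DMSO) between 24 and 48 hpf at 28.5°C. Their pronephroi were imaged by widefield fluorescence, and each embryo was classed by hand from maximum projections. The measure is the fraction of embryos per treatment falling in the normal-kidney category.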
# [4] = test system: Danio rerio Tg(wt1b:EGFP) embryo, pronephros; test: pronephric angle neck segment to proximal convoluted tubule (mean of left and right), fold change vs DMSO control; higher = larger pronephric angle
# How it was run: as §1
Compound,glomerular separation [1],glomerular width [2],fraction of imaged embryos annotated as normal kidney [3],pronephric angle neck segment [4]
CC(C)(C)NC[C@@H](O)COc1cccc2c1CCCC2=O [(+) -Levobunolol hydrochloride],0.984 ± 0.46,0.935 ± 0.054,0.75,1.03 ± 0.015
COc1ccc(-c2ccc(=N)n(CCCC(=O)O)n2)cc1 [Gabazine bromide],0.985 ± 0.27,0.983 ± 0.024,0.667,1.02 ± 0.026
C[n+]1ccccc1/C=N/O [Pralidoxime chloride],0.691 ± 0.38,0.9582 ± 0.0035,0.833,1.039 ± 0.01
CNS(=O)(=O)Cc1ccc2[nH]cc(CCN(C)C)c2c1 [Sumatriptan succinate],0.982 ± 0.29,1.03 ± 0.053,1,1 ± 0.04

# Source: the supplement of paper PMC7366291
